# Results: PubChem BioAssay (NCI)
# Compounds without any hit were thinned out: in the full panel of roughly 79,000, 15% have a hit. A number with no mark means an inactive call. Calls of active or inactive are those of the source. No stated cut-off is given here; in the data, active means growth inhibition above about 70%; inactive means the rest.
# Assay: NCI Yeast Anticancer Drug Screen. Data for the rad50 strain (AID 155);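 further: 0% = growth of vehicle-only cultures of the same strain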
# Settings: S. cerevisiae rad50 strain growth inhibition; at 50.0 µM; stronger effect = higher value
# Summary of the method: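 Genetically altered yeast (DNA repair pathway); compound treatment; growth inhibition vs vehicle ctrl.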
row,Structure (SMILES),growth inhibition
1,COc1cc(S(N)(=O)=O)c(OC)cc1N,21.1%
2,O=C1CCCNC(=O)CCCN1,15%
3,N#CCCn1[nH]c(=O)c(Cl)c(Cl)c1=O,6.95%
4,c1csc(-c2nn3c(C45CC6CC(CC(C6)C4)C5)nnc3s2)c1,10.9%
5,O=C(Nc1ccc(Cl)cc1)C(=O)C1=C(O)c2ccccc2OC1,16.9%
6,COc1cc2c(cc1OC)C(C(CO)CO)N(CC(O)CCl)CC2 (stereo not given),-25.6%
7,CCC(c1ccco1)C(C#N)C(=O)OC(C)(C)C (stereo not given),-11.8%
8,CSc1nc2cc(S(=O)(=O)N3CCCCC3)ccc2s1,-34.5%
9,CC(S)c1ccccc1 (stereo not given),6.4%
10,CN(C(=O)c1ccc(C(=N)N)cc1)c1ccccc1,-8.3%
11,CC(=O)Nc1cc(OC(C)=O)nc2c1CCC2,14.2%
12,COC1/C=C/C(C)C(C(C)C(OC)C(C)CCC(=O)C(C)C(C/C=C/N(C)C=O)OC)OC(=O)/C=C/C=C(\C)CC(OC)C(OC)C2=CC(=O)O[C@@H](C(C)C(OC)CC(OC)/C=C/C(C)C(O)C1)[C@H]2O (stereo not given in full),86.8% (active)
13,CC1COC(C)(C)O1 (stereo not given),19.3%
14,CCOC(=O)Sc1nccn1C,8.05%
15,CC1CC/C(=N\O)CCCCC(=O)O1 (stereo not given),-3.45%
16,CC(=O)OC[C@]1(C)CCCC2(C)C1CCC1C=C(C)[C@H]3CCC12C3 (stereo not given in full),2.05%
17,CCCC1OC1(CC)C(=O)OCC(CC)(COC(=O)C1(CC)OC1CCC)COC(=O)C1(CC)OC1CCC (stereo not given),-7.4%
18,Sc1ccccc1N=Cc1ccc(C=Nc2ccccc2S)cc1,-15.8%
19,CCN(c1ccc(Br)cc1)c1ccc(Br)cc1,-14.2%
20,N[C@H](C(=O)O)[C@H]1ON=C(Cl)[C@@H]1O,7.4%

row,Structure (SMILES),growth inhibition
1,Nc1cc(Cl)ccc1S(=O)(=O)O,-7.1%
2,CCOC(=O)NC(Nc1cccc(F)c1)(C(F)(F)F)C(F)(F)F,16.8%
3,COc1cc(C)ccc1C(=O)C[n+]1ccc2ccccc2c1,-41.3%
4,CC1(C)C(=O)N(c2ccccc2)C1c1ccccc1 (stereo not given),-6.2%
5,CC(=O)N(C(C)=O)C(CS)C(=O)O (stereo not given),4.1%
6,Cc1cn(C(=O)NC23CC4CC(CC(C4)C2)C3)c(=O)[nH]c1=O,14.8%
7,Clc1cccc(CC(Br)Br)c1,14.8%
8,C=CC(=O)OCc1ccc(OC)cc1,30.1%
9,CC1OC(c2ccc(Cl)cc2)OC1C (stereo not given),16.4%
10,Cc1c(-c2ccccc2)[nH]n(C2=NCCN2)c1=O,10.8%
11,COc1ccc(CCN2C(=O)c3cccc4c(Br)ccc(c34)C2=O)cc1,23.8%
12,CCOC(=O)c1ccc(NC(=S)NC(=O)c2cccs2)o1,43.4%
13,Cc1cc(C)c(N)c(C)n1,-14.8%
14,COC(=O)C1=C(C(=O)OC)N(C(C)C)[C@H]2C(C(=O)OC)=C(C(=O)OC)N(C(C)C)[C@@H]12,0.2%
15,NNC(=O)CC(N)C(N)=O (stereo not given),-4.1%
16,CCOCNC(=O)Nc1ccccc1,-5.4%
17,Cc1cc(=O)n(NC(N)=O)c(C)c1C(=O)O,-0.8%
18,COC(=O)C(Cl)=C1CC1,5.7%
19,O=[N+]([O-])c1ccccc1S(=O)NCc1c(Cl)cccc1Cl (stereo not given),14.1%
20,OC(CNCCc1ccccc1)COc1cccc2ccccc12 (stereo not given),86.2% (active)

# Assay: NCI Yeast Anticancer Drug Screen. Data for the mec2-1 strain (AID 157)
# Settings: S. cerevisiae mec2-1 strain, at 50.0 µM, stronger effect = higher value
# Summary of the method: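 Each compound was tested on mec2-1 yeast, a strain altered in DNA damage repair or cell cycle control. Growth inhibition is reported relative to vehicle.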
row,Structure (SMILES),growth inhibition
1,COc1cc(S(N)(=O)=O)c(OC)cc1N,-28.2%
2,O=C1CCCNC(=O)CCCN1,-9.55%
3,N#CCCn1[nH]c(=O)c(Cl)c(Cl)c1=O,4.6%
4,c1csc(-c2nn3c(C45CC6CC(CC(C6)C4)C5)nnc3s2)c1,-15.3%
5,O=C(Nc1ccc(Cl)cc1)C(=O)C1=C(O)c2ccccc2OC1,-5.95%
6,COc1cc2c(cc1OC)C(C(CO)CO)N(CC(O)CCl)CC2 (stereo not given),-16.1%
7,CCC(c1ccco1)C(C#N)C(=O)OC(C)(C)C (stereo not given),-21.9%
8,CSc1nc2cc(S(=O)(=O)N3CCCCC3)ccc2s1,-21.8%
9,CC(S)c1ccccc1 (stereo not given),-0.55%
10,CN(C(=O)c1ccc(C(=N)N)cc1)c1ccccc1,-7.3%
11,CC(=O)Nc1cc(OC(C)=O)nc2c1CCC2,-0.05%
12,COC1/C=C/C(C)C(C(C)C(OC)C(C)CCC(=O)C(C)C(C/C=C/N(C)C=O)OC)OC(=O)/C=C/C=C(\C)CC(OC)C(OC)C2=CC(=O)O[C@@H](C(C)C(OC)CC(OC)/C=C/C(C)C(O)C1)[C@H]2O (stereo not given in full),90.2% (active)
13,CC1COC(C)(C)O1 (stereo not given),-31.6%
14,CCOC(=O)Sc1nccn1C,-19.2%
15,CC1CC/C(=N\O)CCCCC(=O)O1 (stereo not given),-0.35%
16,CC(=O)OC[C@]1(C)CCCC2(C)C1CCC1C=C(C)[C@H]3CCC12C3 (stereo not given in full),-2.85%
17,CCCC1OC1(CC)C(=O)OCC(CC)(COC(=O)C1(CC)OC1CCC)COC(=O)C1(CC)OC1CCC (stereo not given),-19.5%
18,Sc1ccccc1N=Cc1ccc(C=Nc2ccccc2S)cc1,-8.05%
19,CCN(c1ccc(Br)cc1)c1ccc(Br)cc1,-20.1%
20,N[C@H](C(=O)O)[C@H]1ON=C(Cl)[C@@H]1O,4.55%

row,Structure (SMILES),growth inhibition
1,Nc1cc(Cl)ccc1S(=O)(=O)O,-1.8%
2,CCOC(=O)NC(Nc1cccc(F)c1)(C(F)(F)F)C(F)(F)F,-9.05%
3,COc1cc(C)ccc1C(=O)C[n+]1ccc2ccccc2c1,-1.35%
4,CC1(C)C(=O)N(c2ccccc2)C1c1ccccc1 (stereo not given),-5.4%
5,CC(=O)N(C(C)=O)C(CS)C(=O)O (stereo not given),-11.8%
6,Cc1cn(C(=O)NC23CC4CC(CC(C4)C2)C3)c(=O)[nH]c1=O,1.6%
7,Clc1cccc(CC(Br)Br)c1,4.45%
8,C=CC(=O)OCc1ccc(OC)cc1,32.2%
9,CC1OC(c2ccc(Cl)cc2)OC1C (stereo not given),20.9%
10,Cc1c(-c2ccccc2)[nH]n(C2=NCCN2)c1=O,7.45%
11,COc1ccc(CCN2C(=O)c3cccc4c(Br)ccc(c34)C2=O)cc1,1.3%
12,CCOC(=O)c1ccc(NC(=S)NC(=O)c2cccs2)o1,49.8%
13,Cc1cc(C)c(N)c(C)n1,-9.6%
14,COC(=O)C1=C(C(=O)OC)N(C(C)C)[C@H]2C(C(=O)OC)=C(C(=O)OC)N(C(C)C)[C@@H]12,-9.75%
15,NNC(=O)CC(N)C(N)=O (stereo not given),3.5%
16,CCOCNC(=O)Nc1ccccc1,-15.6%
17,Cc1cc(=O)n(NC(N)=O)c(C)c1C(=O)O,0.45%
18,COC(=O)C(Cl)=C1CC1,10.4%
19,O=[N+]([O-])c1ccccc1S(=O)NCc1c(Cl)cccc1Cl (stereo not given),13.3%
20,OC(CNCCc1ccccc1)COc1cccc2ccccc12 (stereo not given),92% (active)
